PubChem BioAssay (NCI)
The panel holds about 83,000 compounds, 20% with a hit somewhere; the sample as a whole holds those more often.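 48-hour exposure, single concentration, 96-well plates; percent growth endpoint where 0 means no net growth. Active: below 10.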 The source made the active and inactive calls.

system: HL-60(TB) leukemia; test: NCI-60 one-dose screen, 48 h (100 = growth as untreated, 0 = no growth, -100 = all killed); details: 10 µM unless noted

Row | SMILES | growth
1 | c1cc(OCCCCCOc2cccc(-c3nc4ccccc4[nH]3)c2)cc(-c2nc3ccccc3[nH]2)c1 | -32.2% (active)
2 | O=C1CCC(C(=O)NN(c2ccccc2)c2ccccc2)N1 (stereo not drawn) | -18.8% (active)
3 | C=C1C(=O)O[C@H]2[C@H]1CC/C(COC(=O)NCc1ccc(Cn3c(=O)sn(CCCC)c3=O)cc1)=C\CC[C@@]1(C)O[C@@H]21 | -33.2% (active)
4 | C#C[C@]1(O)CC[C@H]2[C@@H]3CC=C4c5nc(Nc6ccccc6[N+](=O)[O-])sc5CC[C@]4(C)[C@H]3CC[C@@]21C | 77.7% (inactive)
5 | ClCc1cccc(CSc2ncnc3c2ncn3Cc2cccc(CCl)c2)c1 | 23.7% (inactive)
6 | CC(C)CCc1nc2ccc(NCc3ccc(OCCN4CCC(C)CC4)cc3)cc2[nH]1 | 84.8% (inactive)
7 | Cn1c(=O)c2c(nc(N3CCCC3)n2C)n(C)c1=O | 95.4% (inactive)
8 | O=C(CN1CCOCC1)Nc1ccc2ncnc(Nc3ccc(Oc4cccc(C(F)(F)F)c4)c(Cl)c3)c2c1 | 70.1% (inactive)
9 | Cn1cc(-c2nnc(-c3cn(C)c4ncccc34)o2)c2ccccc21 | 12.5% (inactive)
10 | CCN1/C(=C/C=C/C=C/c2sc3ccccc3[n+]2CC)Sc2ccccc21 | -58.4% (active)
11 | C=C(C)C1CCC2(C(=O)O)CCC3(C)C(CCC4C5(C)CCC(OC(=O)NCc6ccccc6)C(C)(C)C5CCC43C)C12 (stereo not drawn) | 23% (inactive)
12 | COc1cccc(/C=C/C(=O)c2cccc(Nc3nc(Nc4ccccc4)nc(Nc4ccccc4)n3)c2)c1 | 94.2% (inactive)
13 | CCC/C=C(\C)C(C)(C#N)C(=O)OCC (stereo not drawn) | 103% (inactive)
